# Anthrax LT inh = blocks cellular internalization of anthrax lethal toxin | Cells, anthrax lethal toxin internalization, FRET ratio (460/530) | Potency, µM (highest dose often 40 µM), without a hit: top-dose activity change, negative = inhibition, hits mostly inhibitors | 0.67% of 70,000 active | AID 912; also: % is scaled to controls: 0 for no effect and ±100 for the full control effect; nearly all actives have a fitted effect of over 50% in size
# AmpC det inh = inhibitors of E. coli AmpC beta-lactamase with detergent; purified AmpC, nitrocefin hydrolysis with detergent; 0.09% of 71,000 active; AID 584; P00811; Potency, µM (top dose mostly 28.7 µM), inactives show at the highest dose activity change, negative = inhibition; active = well fitted curve in the direction sought with a large enough effect; inconclusive = small, poorly fitted or top-dose-only effect; also: % is scaled to controls: 0 for no effect and ±100 for the full control effect
# Target sequence (P00811 whole entry, looked up): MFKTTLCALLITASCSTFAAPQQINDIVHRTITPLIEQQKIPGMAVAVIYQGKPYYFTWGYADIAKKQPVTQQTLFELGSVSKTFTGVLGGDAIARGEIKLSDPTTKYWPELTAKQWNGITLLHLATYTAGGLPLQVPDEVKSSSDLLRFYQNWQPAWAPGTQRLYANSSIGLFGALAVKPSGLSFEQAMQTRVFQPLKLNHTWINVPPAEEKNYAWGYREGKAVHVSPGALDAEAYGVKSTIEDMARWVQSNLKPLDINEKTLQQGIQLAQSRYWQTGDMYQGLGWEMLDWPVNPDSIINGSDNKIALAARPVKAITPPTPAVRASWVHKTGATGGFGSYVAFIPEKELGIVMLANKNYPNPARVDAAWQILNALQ
#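 E. coli AmpC (5.3 nM) in 20 mM phosphate pH 7.0 with 0.01% Triton X-100, preincubated 15 min RT with compound; nitrocefin (2 uL of 800 uM stock) hydrolysis followed by 480 nm absorbance every 20 s over 4 min.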
# AmpC nodet inh = blocks E. coli AmpC beta-lactamase in absence of detergent; AmpC nitrocefin hydrolysis, absorbance 480 nm, no detergent; P00811; 1.8% of 71,000 active; Potency, µM (highest dose often 28.7 µM), for the others: at the top dose activity change, negative = inhibition; also: % of control where 0% means no effect
#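 AmpC in 20 mM phosphate buffer pH 7.0 was preincubated 15 min at room temperature with compounds. Nitrocefin (800 uM stock) was then added and hydrolysis followed at 480 nm every 20 s for 4 min.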
# Prx2 Sm inh = Schistosoma mansoni Prx2 inhibition; 0.07% of 65,000 active; Potency, µM; S. mansoni Prx2 activity coupled to TGR/GSH (TGR is thioredoxin glutathione reductase), NADPH fluorescence loss, qHTS
#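 Prx2 inhibition was measured as reduced NADPH consumption when electrons flowed from NADPH through TGR and glutathione to Prx2 and H2O2. Plates were read kinetically over 8 min; enzyme reagents were held at 4 deg C during dispensing.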
# * hit, by the source's call; u = inconclusive; x = no result given; [ ] = another dose, or the depositor's remark. Most compounds without a hit are left out; they make up all but 2.4% or so of the library. Unless noted, calls follow the shape of the full dose curve. Potency is read from the fitted curve at half-maximal effect.
SMILES,Anthrax LT inh,AmpC det inh,AmpC nodet inh,Prx2 Sm inh
Cc1ccccc1OCc1nc(-c2ccc(NC(=O)c3ccco3)cc2)no1,u,1.0%,-3.7%,>57
CC1=C(C(=O)OCc2ccccc2)C(C2CCCCC2)NC(=O)N1CCCCCC(=O)O (centres undefined),12.9%,-1.2%,24.3%,x
O=c1c(-c2ccccc2)nc2cnc(N3CCOCC3)nc2n1CCc1ccccc1,u,2.1%,1.2%,>57
CCOC(=O)C1=C(N)Oc2ccc(Br)cc2[C@@H]1[C@@H](C#N)C(=O)OCC,u,-0.3%,0.5%,38.6*
CC[C@H](C)C(=O)O[C@H]1C[C@H](O)C=C2C=C[C@H](C)[C@H](CC[C@@H](O)C[C@@H](O)CC(=O)O)[C@H]21,-3.4%,x,x,x
COc1nc(Nc2ccc3c(c2)OCO3)nc(OC)n1,-1.4%,10.5%,3.98µM*[single pt active],>57
COCC(=O)N1CCC2(CC1)CN(C(=O)Nc1ccccc1)C2,-5.1%,-2.6%,17.1%,>57
CCn1c(NC(=O)c2cccc(Cn3cc(Cl)cn3)c2)nc2ccccc21,0.9%,18.8%,3.98µM*[single pt active],>57
Cc1c(C(=O)Nc2ccncc2)sc2nc(-c3ccccc3)cn12,-16.9%,12.0%,21.7%,>57
C=CCSc1nnc(NC(=O)CSc2nc3ccccc3o2)s1,26.0%,-3.1%,10µM*[single pt active],>57
COc1cc(C2C(C(=O)OC(C)C)=C(C)Nc3ncnn32)cc(OC)c1OC (centres undefined),-0.8%,13.7%,3.98µM*[single pt active],>57
CCOC(=O)C1=C(C)N=c2s/c(=C\c3cccn3C)c(=O)n2C1c1cccc(OC)c1OC (centres undefined),u,10.2%,33.2%,x
O=C(CSc1nnc(-c2ccccc2O)o1)Oc1ccc(OCc2ccccc2)cc1,-13.2%,-7.3%,12.6µM*[single pt active],>57
N#CC1=C(N)NC(SCC(=O)Nc2ccccc2)=C(C#N)C12CCCC2,10µM*,6.4%,-20.5%,>57
COC(=O)[C@@H]1C[C@@H]1[C@@H](NP(=O)(c1ccccc1)c1ccccc1)c1ccccc1,-5.9%,2.0%,95.9%,x
O=C(O)CCSc1ncnc2nc[nH]c12,-7.6%[8 µM],-3.5%[5.75 µM],2.4%[5.75 µM],>57
Cc1cc2sc(C)[n+](CCCOS(=O)(=O)O)c2cc1C,-12.9%[8 µM],-2.0%[5.75 µM],8.1%[5.75 µM],>57
CN(C)S(=O)(=O)c1ccc(Oc2ccccc2)cc1,x,0.1%,3.4%,>57
COc1nc(Nc2cccc(C(F)(F)F)c2)nc(OC)n1,-20.7%,8.3%,-12.6%,>57
O=C=Nc1ccc(Cc2ccc(N=C=O)cc2)cc1,-9.3%,8.7%,15.8µM*,x
CCOC(=O)c1ccc(NC(=O)c2ccc(C)c(S(=O)(=O)N3CCOCC3)c2)cc1,12.6µM*,-0.7%,79.9%,u
CCC1CCCN1Cn1cnc2c([nH]c3ccc(OC)cc32)c1=O (centres undefined),-5.3%,-1.5%,2.0%,>57
O=C(O)c1cc[c]([Hg][S]c2ncnc3nc[nH]c23)cc1,-4.7%[8 µM],-7.2%[5.75 µM],-2.2%[5.75 µM],0.861*
C=C(C)CSc1nc(N)c(C#N)c(-c2ccc(C)cc2)c1C#N,u,19.5%,6.31µM*,>57
COc1ccccc1S(=O)(=O)Cc1ccc(C(=O)NCCN2CCCCCC2)o1,-17.2%,10.5%,3.98µM*[single pt active],>57
SMILES,Anthrax LT inh,AmpC det inh,AmpC nodet inh,Prx2 Sm inh
NC(=O)c1cc(Cl)cn(-c2ccccc2)c1=O,-2.8%,12.7%,3.16µM*[single pt active],>57
COCCNc1ccnc(-c2ccccc2C(F)(F)F)n1,15.2%,-1.0%,10.8%,>57
NC(=NCCC[C@@H](N)C(=O)O)N[N+](=O)[O-],2.3%,-4.2%,7.4%,>57
COc1cc(/C=C\C(=O)N2CCC=CC2=O)cc(OC)c1OC,u,-0.2%[12.8 µM],3.5%[12.8 µM],>57
CN1CCN(c2cc3c(c4c2[nH]c2ccccc24)C(=O)CC(C)(C)C3)CC1,u,12.1%,3.16µM*[single pt active],>57
Cc1cc(NC(=O)CCS(=O)(=O)c2nc(-c3ccccc3)cc(C(F)(F)F)n2)no1,7.94µM*,-3.0%,-10.9%,>57
CCC/C=C(\CCC)C(NS(=O)(=O)c1ccc(C(F)(F)F)cc1)c1ccccc1 (centres undefined),-28.3%,10.0%,-9.0%,>57
CC[C@H](CO)NC(=O)[C@@H]1C=C2c3cccc4c3c(cn4C)C[C@@H]2N(C)C1,-2.1%,-1.1%,13.1%,>57
O=C(NCCCN1CCOCC1)c1ccc(CS(=O)(=O)c2ccc(Br)cc2)o1,-10.6%,10.2%,3.98µM*[single pt active],>57
CN[C@H]1CC[C@@H](c2ccc(Cl)c(Cl)c2)c2ccccc21,10µM*,x,x,x

# Bioassay records as filed in PubChem.
